# Assay results from PubChem BioAssay (NCATS).
# Records with an inconclusive call do not appear. A call without a number means that no potency is given here. Active and inactive are the calls of the source. Unless noted, calls come from the whole dose curve; as a rule, active = well fitted curve in the direction sought with a large enough effect; inconclusive = small, poorly fitted or top-dose-only effect, or another doubt; inactive = no such curve, though single readings can be large; an effect the other way counts as inactive or inconclusive.
# Experiments:
# [1] = target: Thioredoxin reductase 1, cytoplasmic (Rattus norvegicus) (UniProt O89049); assay: qHTS Assay for Inhibitors of Mammalian Selenoprotein Thioredoxin Reductase 1 (TrxR1) (AID 488773); conditions: Potency: inhibition; note: nearly all actives have a fitted effect of over 40% in size; note: potency is the fitted concentration of half-maximal effect
# Summary of the method: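 Inhibition is scored from the loss of NADPH fluorescence between first and last reads of an 8-min kinetic run. Selenite (400 uM) was the substrate, added after 15 min compound preincubation at room temperature.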
# [2] = target: Flap endonuclease 1 (Homo sapiens) (UniProt P39748); assay: qHTS Validation Assay for the Inhibitors of Human Flap endonuclease 1 (FEN1) (AID 488816); note: potency is the fitted concentration of half-maximal effect
# Summary of the method: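 qHTS format: compounds and 10 nM FEN1 incubated 15 min at room temperature before adding 50 nM substrate. Cleavage followed by reads at 0 and 15 min; normalized data fitted to a four-parameter Hill curve.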
# [3] = target: Chromobox protein homolog 1 (Homo sapiens) (UniProt P83916); assay: qHTS Validation Assay for Inhibitors of HP1-beta Chromodomain Interactions with Methylated Histone Tails (AID 488953); note: nearly all actives have a fitted effect of over 50% in size; note: potency is the fitted concentration of half-maximal effect
# Summary of the method: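 Disruption of preformed HP1-beta:H3K9me3 peptide complexes (both 50 nM, PBS pH 7.4 with 0.01% Tween-20) is measured by AlphaScreen after 30 min compound exposure at room temperature, using streptavidin donor and nickel chelate acceptor beads at 10 ug/mL final.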
# [4] = target: Methanococcus maripaludis chaperonin (MmCpn) (UniProt Q6LX38); assay: High-Throughput Screening for Modulators of Cytosolic Chaperonin Activity: MmCpn Primary Screen (AID 488978);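 note: 50 nM MmCpn enzyme hydrolysing 30 µM ATP at 37 °C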
# Summary of the method: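 Steps: chaperonin 50 nM final; add compound, 5 min RT; start with ATP, 30 uM final; hold 10 min at 37C; add ADP Transcreener HTRF reagent, 5 min; read ex 320, em 590 and 665 nm.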
# [5] = target: Thyrotropin receptor (Homo sapiens) (UniProt P16473); assay: qHTS Assay for Antagonists of the Thyroid Stimulating Hormone Receptor (AID 488980); note: series mostly up to about 58 µM
# Summary of the method: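 Readout is cAMP by HTRF competition between cellular cAMP and cAMP-d2 for a cryptate-labelled antibody. Antagonism was assessed in TSHR-transfected HEK293 cells stimulated with 4 nM TSH (EC80, final) in the presence of RO 20-1724.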
# [6] = target: D(1A) dopamine receptor (Homo sapiens) (UniProt P21728); assay: HTS Assay for Allosteric Agonists of the Human D1 Dopamine Receptor: Primary Screen for Agonists (AID 488981)
# Summary of the method: (§1)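 Calcium flux in an inducible, force-coupled HEK293 Trex D1 line (overnight at 30 C): agonist mode is the 180 s kinetic read after compound; potentiator mode is the following 180 s read after dopamine at EC20.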
# [7] = target: D(1A) dopamine receptor (Homo sapiens) (UniProt P21728); assay: HTS Assay for Allosteric Agonists of the Human D1 Dopamine Receptor: Primary Screen for Potentiators (AID 488982)
# Summary of the method: as §1
# [8] = Validation screen for small molecules that induce genotoxicity in human embryonic kidney (HEK293T) cells expressing luciferase-tagged ELG1 (AID 493106)
# Summary of the method: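 Cells were dispensed at 2,000 per well, then 23 nL compound or DMSO was pinned in. After 16 hr at 37 °C and 5% CO2, ONE-Glo reagent was added. Luciferase activity was measured following 30 min at room temperature.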
# [9] = target: Thyrotropin-releasing hormone receptor (Homo sapiens) (UniProt P34981); assay: qHTS for Small Molecule Agonists and Allosteric Enhancers of Human TRH Receptor: Validation Screen for Agonists (AID 493127;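 active = calcium activation more than 3 SD above the typical response in the agonist read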;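 note: intracellular calcium rise by fluo-8 fluorescence before TRH EC20 addition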); conditions: TRH receptor agonist cell assay; at 2 µM; stronger effect = higher value
# Summary of the method: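 Compounds are added by online pintool to dye-loaded TRHR cells while fluorescence is recorded every second. A rise in calcium signal during the agonist read marks activation; a later 10 nM TRH addition (EC20) serves the separate enhancer mode.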
# [10] = qHTS for Inhibitors of Cell Surface uPA Generation: Validation Assay (AID 493164);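 note: RAW 264.7 macrophage cells exposed to compound for 18 h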
# Summary of the method: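 ATP-Lite luminescence read-out: ATP remains high when uPA activity-dependent LF translocation into the cytoplasm is blocked. RAW 264.7 cells, 18 h compound exposure at 37 C; 7-point titration, 2.45 nM to 38.3 uM final.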
# [11] = target: Galactokinase (Homo sapiens) (UniProt P51570); assay: qHTS Validation Assay for Inhibitors of Human Galactokinase (GALK) (AID 493189)
# Summary of the method: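 5 nM GALK / 100 uM galactose / 35 uM ATP, 20 mM HEPES pH8.0, 5 mM MgCl2, 60 mM NaCl, 1 mM DTT, 0.01% BSA (final). RT 1 h; Kinase-Glo Plus luminescence.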
# [12] = Validation screen for small molecules that induce DNA re-replication in SW480 colon adenocarcinoma cells (AID 504364)
# Summary of the method: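 Image-based qHTS: compounds were incubated with SW480 cells for 48 hr, nuclei stained with Hoechst, and per-nucleus fluorescence intensity scanned to flag cells with excess DNA content.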
# [13] = target: Peptidyl-prolyl cis-trans isomerase NIMA-interacting 1 (Homo sapiens) (UniProt Q13526); assay: qHTS Validation Assay to Find Inhibitors of Pin1 (AID 504536; active = well fitted inhibition curve with a large enough effect in the polarisation, with a control signal flat, not every such curve was filed as active; the % refers to the polarisation)
# Summary of the method: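 Fluorescence polarization competition: compounds (titration) displace HiFluor-488-labeled Pin1-1b peptide from Pin1 (0.3 uM final) in pH 7.5 HEPES buffer with DTT, 10 min at room temperature; %Activity normalized to no-enzyme wells, curves fitted.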
# [14] = target: Phosphoglycerate kinase, glycosomal (Trypanosoma brucei brucei) (UniProt P07378); assay: qHTS Validation Assay to Find Inhibitors of Phosphoglycerate Kinase (AID 504547); note: potency is the fitted concentration of half-maximal effect
# Summary of the method: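 Luminescence end-point (Kinase-Glo Plus, 10 min) after a 60 min room-temperature coupled reaction. GAPDH at 100nM final supplies 1,3-BPG to PGK. Buffer: 100mM TEA pH 7.6, 5mM MgCl2, 0.01% Tween-20. Wells lacking PGK served as controls.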
# [15] = target: phosphoglycerate mutase (Leishmania major) (UniProt Q4Q090); assay: qHTS Validation Assay to Find Inhibitors of Phosphoglycerate Mutase (AID 504548); conditions: Potency: inhibition qHTS;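 note: end-point luminescence from Kinase-GloPlus after the PGAM reaction; series mostly up to about 58 µM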
# Summary of the method: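 Inhibition of L. major PGAM was assessed by Kinase-GloPlus luminescence following a 45-minute room-temperature reaction with enzyme at 1.25nM final.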
# [16] = target: Ubiquitin carboxyl-terminal hydrolase 1 (Homo sapiens) (UniProt O94782); assay: Inhibitors of USP1/UAF1: Pilot qHTS (AID 504865);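 note: rhodamine fluorescence freed from ubiquitin-rhodamine substrate followed over time; top concentration of the series differs between compounds; nearly all actives have a fitted effect of over 35% in size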
# Summary of the method: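 In 50mM HEPES pH 7.8 containing 0.5mM EDTA, 1mM TCEP, 0.1 mg/ml BSA and 0.01% Tween-20, 1nM USP1/UAF1 is exposed to compound for 15 min, then Ub-Rho (150nM final) is added and fluorescence is read over time.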
# [17] = qHTS for Inhibitors of ATXN expression: Validation of Cytotoxic Assay (AID 588349)
# Summary of the method: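 Titrated compounds are added to cultured HEK293 cells, which are then held at 37 degrees C for 72 hr; loss of intracellular ATP, measured with CellTiter Glo, indicates toxicity.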
# [18] = target: DNA dC->dU-editing enzyme APOBEC-3G (Homo sapiens) (UniProt Q9HC16); assay: qHTS for inhibitors of Vif-A3G interactions: Validation (AID 588379)
# Summary of the method: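 Yellow fluorescence (Ex 488, Em 500-530) of Vif-coexpressing HeLa A3G-eYFP cells, scanned by Acumen cytometer, reports blocked A3G degradation. Cells plated at 700/well overnight at 37 deg C before compound addition, then a further overnight compound incubation at 37 deg C.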
# [19] = target: ATP-dependent 6-phosphofructokinase (Trypanosoma brucei brucei) (UniProt O15648); assay: qHTS Assay to Find Inhibitors of T. brucei phosphofructokinase: hit validation (AID 492961);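 note: luminescence reports ADP formed as PFK phosphorylates fructose-6-phosphate with ATP; series mostly up to about 51 µM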
# Summary of the method: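 In this biochemical qHTS validation, titrated compounds were tested against 1.25 nM PFK with 0.1 mM ATP and 0.5 mM F6P. Percent activity came from controls lacking or containing enzyme.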
# [20] = Nrf2 qHTS screen for inhibitors: Validation (AID 493153; active = well fitted inhibition curve with a large enough effect in the main read-out, with a control signal flat, not every such curve was filed as active); conditions: Potency: luciferase luminescence; viability change: measured here: cytotoxicity max response
# Summary of the method: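 A549 ARE_Fluc, 5% FBS OPTI-MEM; cpd titration, 18-24 h, 37°C/5% CO2. Read 1: CellTiter-Fluor (Ex 405/Em 525), cytotox. Read 2: luciferase lum, Nrf2 activity.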
# phosphoglycerate mutase (Leishmania major), sequence (Q4Q090 1-553): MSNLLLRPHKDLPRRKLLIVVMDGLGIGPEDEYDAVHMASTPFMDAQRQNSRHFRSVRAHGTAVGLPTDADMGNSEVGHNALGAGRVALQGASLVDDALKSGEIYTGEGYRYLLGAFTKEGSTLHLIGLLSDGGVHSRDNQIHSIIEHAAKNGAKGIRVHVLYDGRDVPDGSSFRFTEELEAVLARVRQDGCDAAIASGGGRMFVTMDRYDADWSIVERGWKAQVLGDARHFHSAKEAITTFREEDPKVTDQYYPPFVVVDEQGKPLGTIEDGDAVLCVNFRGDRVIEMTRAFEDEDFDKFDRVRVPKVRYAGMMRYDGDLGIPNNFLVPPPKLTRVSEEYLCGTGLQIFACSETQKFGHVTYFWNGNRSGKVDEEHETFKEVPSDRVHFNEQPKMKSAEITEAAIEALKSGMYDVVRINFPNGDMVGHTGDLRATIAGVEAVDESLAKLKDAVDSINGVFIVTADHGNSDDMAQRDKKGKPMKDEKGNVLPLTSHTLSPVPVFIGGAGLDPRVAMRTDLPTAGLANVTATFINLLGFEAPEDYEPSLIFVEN
# Thyrotropin receptor (Homo sapiens), sequence (P16473 whole entry, looked up): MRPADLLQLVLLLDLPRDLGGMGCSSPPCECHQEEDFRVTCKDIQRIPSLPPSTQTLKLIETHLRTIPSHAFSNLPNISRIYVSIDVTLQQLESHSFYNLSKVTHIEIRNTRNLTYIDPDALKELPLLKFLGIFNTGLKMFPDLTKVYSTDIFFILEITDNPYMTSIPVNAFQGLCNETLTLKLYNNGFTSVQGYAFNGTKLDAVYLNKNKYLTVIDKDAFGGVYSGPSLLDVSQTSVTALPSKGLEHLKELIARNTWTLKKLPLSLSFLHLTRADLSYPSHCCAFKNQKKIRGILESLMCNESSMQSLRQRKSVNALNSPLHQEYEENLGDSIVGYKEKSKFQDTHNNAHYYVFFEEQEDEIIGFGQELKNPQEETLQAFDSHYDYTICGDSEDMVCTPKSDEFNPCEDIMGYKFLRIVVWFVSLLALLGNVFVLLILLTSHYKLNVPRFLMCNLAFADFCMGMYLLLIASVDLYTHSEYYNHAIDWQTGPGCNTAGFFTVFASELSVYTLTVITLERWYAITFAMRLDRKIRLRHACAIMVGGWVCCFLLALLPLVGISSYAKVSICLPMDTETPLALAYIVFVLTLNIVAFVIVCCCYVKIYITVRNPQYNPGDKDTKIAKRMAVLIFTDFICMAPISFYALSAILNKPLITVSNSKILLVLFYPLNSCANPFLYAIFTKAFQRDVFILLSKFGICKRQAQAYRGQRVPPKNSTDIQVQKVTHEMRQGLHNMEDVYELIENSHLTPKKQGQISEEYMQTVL
# Methanococcus maripaludis chaperonin (MmCpn), sequence (Q6LX38 1-543): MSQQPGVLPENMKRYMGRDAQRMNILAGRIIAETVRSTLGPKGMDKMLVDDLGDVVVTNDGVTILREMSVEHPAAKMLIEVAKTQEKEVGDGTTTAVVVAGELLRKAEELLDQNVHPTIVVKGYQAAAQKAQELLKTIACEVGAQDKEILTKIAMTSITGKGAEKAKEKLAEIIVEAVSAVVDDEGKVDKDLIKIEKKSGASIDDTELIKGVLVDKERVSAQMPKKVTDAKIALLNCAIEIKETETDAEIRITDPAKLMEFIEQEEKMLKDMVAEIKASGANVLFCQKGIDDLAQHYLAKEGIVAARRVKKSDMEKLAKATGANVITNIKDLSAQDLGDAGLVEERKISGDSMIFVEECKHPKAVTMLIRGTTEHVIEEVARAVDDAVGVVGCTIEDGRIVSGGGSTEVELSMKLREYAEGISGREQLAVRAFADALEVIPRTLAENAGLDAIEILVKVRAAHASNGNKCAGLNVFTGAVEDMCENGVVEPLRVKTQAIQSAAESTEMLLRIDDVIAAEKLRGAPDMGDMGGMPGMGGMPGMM
# Galactokinase (Homo sapiens), sequence (P51570 whole entry, looked up): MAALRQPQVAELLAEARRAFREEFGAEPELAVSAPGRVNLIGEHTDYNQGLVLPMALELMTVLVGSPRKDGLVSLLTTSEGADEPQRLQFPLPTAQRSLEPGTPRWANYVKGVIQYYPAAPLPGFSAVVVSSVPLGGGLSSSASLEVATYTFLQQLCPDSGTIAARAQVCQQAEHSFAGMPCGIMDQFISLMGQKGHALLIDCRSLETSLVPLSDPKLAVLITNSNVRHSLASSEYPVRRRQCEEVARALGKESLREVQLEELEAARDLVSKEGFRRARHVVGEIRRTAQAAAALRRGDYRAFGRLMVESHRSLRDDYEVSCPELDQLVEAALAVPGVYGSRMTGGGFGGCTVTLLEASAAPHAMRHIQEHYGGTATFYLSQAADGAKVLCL
# Peptidyl-prolyl cis-trans isomerase NIMA-interacting 1 (Homo sapiens), sequence (Q13526 whole entry, looked up): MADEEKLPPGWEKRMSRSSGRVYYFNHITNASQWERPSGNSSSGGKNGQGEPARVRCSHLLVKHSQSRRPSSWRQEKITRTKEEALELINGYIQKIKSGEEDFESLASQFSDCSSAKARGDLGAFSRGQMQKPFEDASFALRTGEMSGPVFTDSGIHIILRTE
# Flap endonuclease 1 (Homo sapiens), sequence (P39748 whole entry, looked up): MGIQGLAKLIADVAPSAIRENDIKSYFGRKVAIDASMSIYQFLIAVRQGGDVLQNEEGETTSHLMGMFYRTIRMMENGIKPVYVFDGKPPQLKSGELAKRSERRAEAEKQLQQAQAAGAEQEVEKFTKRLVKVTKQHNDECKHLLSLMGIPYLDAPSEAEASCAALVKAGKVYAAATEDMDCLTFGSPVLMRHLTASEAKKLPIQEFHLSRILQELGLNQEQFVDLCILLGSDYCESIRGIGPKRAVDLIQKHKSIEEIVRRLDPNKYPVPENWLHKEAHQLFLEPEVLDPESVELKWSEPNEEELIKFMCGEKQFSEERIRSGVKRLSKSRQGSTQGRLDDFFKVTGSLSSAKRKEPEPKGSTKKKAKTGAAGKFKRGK
# DNA dC->dU-editing enzyme APOBEC-3G (Homo sapiens), sequence (Q9HC16 whole entry, looked up): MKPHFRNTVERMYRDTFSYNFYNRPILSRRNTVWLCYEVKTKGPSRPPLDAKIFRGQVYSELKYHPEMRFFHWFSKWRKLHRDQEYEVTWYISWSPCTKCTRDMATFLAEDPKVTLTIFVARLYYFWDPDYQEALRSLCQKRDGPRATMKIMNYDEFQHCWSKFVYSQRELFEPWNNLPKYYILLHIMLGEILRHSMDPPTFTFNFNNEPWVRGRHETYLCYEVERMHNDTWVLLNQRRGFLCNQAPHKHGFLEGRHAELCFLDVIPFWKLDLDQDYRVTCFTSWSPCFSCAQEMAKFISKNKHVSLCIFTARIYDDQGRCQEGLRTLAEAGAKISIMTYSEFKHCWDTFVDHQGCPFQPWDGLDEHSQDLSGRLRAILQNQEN
# Phosphoglycerate kinase, glycosomal (Trypanosoma brucei brucei), sequence (P07378 whole entry, looked up): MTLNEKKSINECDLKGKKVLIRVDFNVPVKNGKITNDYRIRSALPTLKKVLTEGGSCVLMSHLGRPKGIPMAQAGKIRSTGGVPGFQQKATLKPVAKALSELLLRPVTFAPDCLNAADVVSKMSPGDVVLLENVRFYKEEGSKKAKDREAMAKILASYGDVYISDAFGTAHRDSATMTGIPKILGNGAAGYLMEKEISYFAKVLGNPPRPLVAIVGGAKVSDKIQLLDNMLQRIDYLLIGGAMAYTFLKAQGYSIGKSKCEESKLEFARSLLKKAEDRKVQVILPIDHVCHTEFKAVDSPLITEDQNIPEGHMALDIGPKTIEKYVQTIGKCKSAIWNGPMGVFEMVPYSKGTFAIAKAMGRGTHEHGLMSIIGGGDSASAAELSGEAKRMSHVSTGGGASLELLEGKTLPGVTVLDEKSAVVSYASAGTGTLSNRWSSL
# Thioredoxin reductase 1, cytoplasmic (Rattus norvegicus), sequence (O89049 whole entry, looked up): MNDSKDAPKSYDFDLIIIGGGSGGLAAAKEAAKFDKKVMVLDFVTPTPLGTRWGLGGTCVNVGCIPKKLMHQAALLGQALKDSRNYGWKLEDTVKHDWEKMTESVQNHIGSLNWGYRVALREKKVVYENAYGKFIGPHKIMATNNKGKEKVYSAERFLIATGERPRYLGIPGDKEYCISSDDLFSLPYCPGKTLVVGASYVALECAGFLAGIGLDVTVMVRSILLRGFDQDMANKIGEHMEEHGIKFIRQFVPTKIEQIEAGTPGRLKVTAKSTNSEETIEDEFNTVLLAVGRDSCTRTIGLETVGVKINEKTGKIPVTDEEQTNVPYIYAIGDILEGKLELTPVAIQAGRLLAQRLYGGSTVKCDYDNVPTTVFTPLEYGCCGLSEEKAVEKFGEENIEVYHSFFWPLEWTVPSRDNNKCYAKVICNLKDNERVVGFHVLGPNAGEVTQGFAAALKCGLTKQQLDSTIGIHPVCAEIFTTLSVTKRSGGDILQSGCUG
# D(1A) dopamine receptor (Homo sapiens), sequence (P21728 whole entry, looked up): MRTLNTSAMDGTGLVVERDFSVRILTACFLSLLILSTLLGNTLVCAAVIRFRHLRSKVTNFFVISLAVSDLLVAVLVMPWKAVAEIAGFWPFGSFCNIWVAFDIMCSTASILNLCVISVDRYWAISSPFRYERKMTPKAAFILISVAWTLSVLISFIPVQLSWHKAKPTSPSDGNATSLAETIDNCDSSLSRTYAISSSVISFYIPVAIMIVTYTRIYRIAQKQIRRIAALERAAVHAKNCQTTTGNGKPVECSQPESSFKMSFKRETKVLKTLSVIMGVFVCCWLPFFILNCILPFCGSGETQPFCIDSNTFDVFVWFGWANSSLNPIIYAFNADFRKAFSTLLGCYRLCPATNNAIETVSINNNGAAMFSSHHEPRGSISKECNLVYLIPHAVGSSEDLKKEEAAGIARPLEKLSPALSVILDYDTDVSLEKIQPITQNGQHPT
# Chromobox protein homolog 1 (Homo sapiens), sequence (P83916 whole entry, looked up): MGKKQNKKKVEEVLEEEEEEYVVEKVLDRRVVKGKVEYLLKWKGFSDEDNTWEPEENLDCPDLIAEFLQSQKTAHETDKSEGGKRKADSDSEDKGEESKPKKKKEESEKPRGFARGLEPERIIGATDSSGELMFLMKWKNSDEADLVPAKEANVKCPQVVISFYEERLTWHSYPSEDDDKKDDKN
compound,measurement,setting,value
C[C@@H](N)C1CCC(C(=O)Nc2ccncc2)CC1 (stereo not given in full),Potency,[1],inactive
same,Potency,[2],inactive
same,Potency,[3],inactive
same,outcome,[4],inactive
same,outcome,[5],inactive
same,outcome,[6],inactive
same,Potency,[7],inactive
same,Potency,[8],inactive
same,activation,[9],1.06% (inactive)
same,outcome,[10],inactive
same,outcome,[11],inactive
same,Potency,[12],inactive
same,outcome,[13],inactive
same,Potency,[14],inactive
same,Potency,[15],inactive
same,Potency,[16],inactive
same,outcome,[17],inactive
CC1(C)NC(=O)N(c2ccc([N+](=O)[O-])c(C(F)(F)F)c2)C1=O,Potency,[1],inactive
same,Potency,[2],inactive
same,Potency,[3],inactive
same,outcome,[4],inactive
same,outcome,[5],inactive
same,outcome,[6],inactive
same,Potency,[7],inactive
same,Potency,[8],inactive
same,activation,[9],-3.25% (inactive)
same,outcome,[10],inactive
same,outcome,[11],inactive
same,Potency,[12],inactive
same,outcome,[13],inactive
same,Potency,[14],inactive
same,Potency,[15],inactive
same,Potency,[16],inactive
same,outcome,[17],inactive
same,outcome,[18],inactive
CC(=O)N1CCN(c2ccc(OC[C@H]3CO[C@](Cn4ccnc4)(c4ccc(Cl)cc4Cl)O3)cc2)CC1,Potency,[1],inactive
same,outcome,[4],inactive
same,outcome,[5],inactive
same,Potency,[7],inactive
same,outcome,[10],inactive
same,outcome,[11],inactive
same,Potency,[12],inactive
same,outcome,[13],inactive
same,Potency,[14],inactive
same,Potency,[15],inactive
same,outcome,[18],inactive
NCCCCNCCCN,Potency,[1],inactive
same,Potency,[2],inactive
same,Potency,[3],inactive
same,outcome,[4],inactive
same,outcome,[5],inactive
same,outcome,[6],inactive
same,Potency,[7],inactive
same,Potency,[8],inactive
same,activation,[9],-0.0625% (inactive)
same,outcome,[10],inactive
same,outcome,[11],inactive
same,Potency,[12],inactive
same,outcome,[13],inactive
same,Potency,[14],inactive
same,Potency,[15],inactive
same,Potency,[16],inactive
same,outcome,[17],inactive
same,outcome,[18],inactive
O=c1cc(N2CCOCC2)oc2c(-c3ccccc3)cccc12,Potency,[1],inactive
same,Potency,[2],inactive
same,Potency,[3],26.7 µM (active)
same,outcome,[4],inactive
same,outcome,[5],inactive
same,outcome,[6],inactive
same,Potency,[7],inactive
same,Potency,[8],inactive
same,activation,[9],-3.19% (inactive)
same,outcome,[10],inactive
same,outcome,[11],inactive
same,Potency,[12],inactive
same,outcome,[13],inactive
same,Potency,[14],inactive
same,Potency,[15],inactive
same,Potency,[16],inactive
same,outcome,[17],inactive
same,outcome,[18],inactive
NNc1nncc2ccccc12,Potency,[1],inactive
same,Potency,[2],inactive
same,Potency,[3],inactive
same,outcome,[4],inactive
same,outcome,[5],inactive
same,outcome,[6],inactive
same,Potency,[7],inactive
same,outcome,[19],inactive
same,outcome,[10],inactive
same,outcome,[11],inactive
same,Potency,[12],inactive
same,outcome,[13],inactive
same,Potency,[14],inactive
same,Potency,[15],inactive
same,Potency,[16],inactive
same,outcome,[17],inactive
O=c1c(O)c(-c2cc(O)c(O)c(O)c2)oc2cc(O)cc(O)c12,Potency,[1],13.4 µM (active)
same,Potency,[2],1.5 µM (active)
same,Potency,[3],14.1 µM (active)
same,outcome,[4],inactive
same,outcome,[5],inactive
same,outcome,[6],inactive
same,Potency,[7],inactive
same,Potency,[8],inactive
same,activation,[9],1.38% (inactive)
same,outcome,[10],inactive
same,outcome,[11],inactive
same,Potency,[12],inactive
same,Potency,[14],3.01 µM (active)
same,Potency,[15],inactive
same,outcome,[18],inactive
COc1ccc2cc([C@H](C)C(=O)O)ccc2c1,Potency,[1],inactive
same,Potency,[2],inactive
same,Potency,[3],0.006 µM (active)
same,outcome,[4],inactive
same,outcome,[5],inactive
same,outcome,[6],inactive
same,Potency,[7],inactive
same,outcome,[19],inactive
same,Potency,[8],inactive
same,outcome,[10],inactive
same,outcome,[11],inactive
same,Potency,[12],inactive
same,outcome,[13],inactive
same,Potency,[14],inactive
same,Potency,[15],inactive
same,outcome,[17],inactive
O=c1ccc2ccc(O)c(O)c2o1,Potency,[1],inactive
same,Potency,[2],9.47 µM (active)
same,outcome,[4],inactive
same,outcome,[5],inactive
same,outcome,[6],inactive
same,Potency,[8],inactive
same,activation,[9],-0.188% (inactive)
same,Potency,[20],inactive
same,viability change,[20],21%
same,outcome,[10],inactive
same,outcome,[11],inactive
same,Potency,[15],inactive
same,Potency,[16],inactive
same,outcome,[17],inactive
O=C(CCc1ccc(O)cc1)c1c(O)cc(O)cc1O,Potency,[2],inactive
same,Potency,[3],inactive
same,outcome,[4],inactive
same,outcome,[5],inactive
same,outcome,[6],inactive
same,Potency,[7],inactive
same,Potency,[8],inactive
same,activation,[9],1.75% (inactive)
same,outcome,[10],inactive
same,outcome,[11],inactive
same,Potency,[12],inactive
same,outcome,[13],inactive
same,Potency,[14],inactive
same,Potency,[15],inactive
same,outcome,[17],inactive
same,outcome,[18],inactive
COc1cc2nc(N3CCN(C(=O)C4CCCO4)CC3)nc(N)c2cc1OC (stereo not given),Potency,[1],inactive
same,Potency,[2],inactive
same,Potency,[3],inactive
same,outcome,[4],inactive
same,outcome,[6],inactive
same,Potency,[7],inactive
same,Potency,[8],inactive
same,activation,[9],0.562% (inactive)
same,outcome,[10],inactive
same,outcome,[11],inactive
same,Potency,[12],inactive
same,outcome,[13],inactive
same,Potency,[14],inactive
same,Potency,[15],inactive
same,Potency,[16],inactive
same,outcome,[17],inactive
